Screens as filed in PubChem BioAssay.
Lassa entry inh: qHTS for Inhibitors of binding or entry into cells for Lassa Virus; Lassa virus pseudotype entry inhibition, cell reporter; Potency, µM (series often up to 37.9 µM), for the others: at the highest dose activity change, negative = inhibition, usual class: inhibitors; actives 1.2% (n = 300,000); AID 540256, 2011; calls by dose curve; tested in HEK293 cells; note: potency is the fitted concentration of half-maximal effect; nearly all actives have a fitted effect of over 50% in size
HCV inh: qHTS Assay for Inhibitors of Hepatitis C Virus (HCV). Huh7.5.1 HCVcc-Cre infection, luciferase reporter, 44 h. Potency, µM (titrated, usually from 41.8 µM), without a hit: at the highest dose activity change, negative = inhibition, most hits filed as inhibitors. actives 3.4% (n = 340,000); active = well fitted inhibition curve with a large enough effect; inconclusive = small, poorly fitted or top-dose-only effect, or another doubt; inactive = no such curve, though single readings can be large or run the other way; note: potency is the fitted concentration of half-maximal effect
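Infectious HCVcc-Cre (~0.5 moi) was added to cells just after compound, with cells seeded 4 h earlier at 1,000 per well. Luciferase activity after 44 h culture reported infection; substrate was incubated 15 min at room temperature before reading.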
VACV mCherry inh: qHTS for Stage-Specific Inhibitors of Vaccinia Orthopoxvirus: mCherry Reporter Primary qHTS. Vaccinia virus mCherry reporter infection, fluorescence. Potency, µM (series often up to 36.5 µM), for the others: top-dose activity change, negative = inhibition, actives largely listed as inhibitors. actives 0.63% (n = 310,000). AID 720579, 2013; calls by dose curve; tested in A549 cells; note: potency is the fitted concentration of half-maximal effect; nearly all actives have a fitted effect of over 35% in size
MARV entry inh: qHTS for inhibitors of binding or entry into cells for Marburg Virus; AID 540276, 2011; Marburg virus pseudotyped entry inhibition, cell reporter; actives 1.8% (n = 300,000); Potency, µM (series often up to 37.8 µM), for inactives: at the highest dose activity change, negative = inhibition, usual class: inhibitors; calls by dose curve; tested in HEK293 cells; note: potency is the fitted concentration of half-maximal effect
VACV Venus inh: qHTS for Stage-Specific Inhibitors of Vaccinia Orthopoxvirus: Venus Reporter Primary qHTS. actives 0.46% (n = 330,000). Potency, µM (highest dose often 36.5 µM), for the others: at the highest dose activity change, negative = inhibition, hits mostly inhibitors. AID 720580, 2013. Vaccinia virus Venus reporter expression, fluorescence; calls by dose curve; tested in A549 cells; note: potency is the fitted concentration of half-maximal effect; nearly all actives have a fitted effect of over 30% in size
HCMV antiviral: qHTS Assay for inhibitors of the human cytomegalovirus (HCMV) | HFF cells, HCMV-luciferase reporter, 72 h; stronger effect = lower value | activity change, negative = inhibition, % at 57.5 µM | actives 4.5% (n = 410,000); in the data active = activity change below about -60%; inconclusive = no clear call, values can overlap the other calls; inactive = above about -39%
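Human foreskin fibroblasts infected with luciferase-reporter HCMV at MOI 1 PFU/cell, compounds at two doses. Luciferase measured 72 h post infection; normalized to buffer-only basal and Salinomycin (10uM) controls.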
* marks the source's active call; other numbers are inactive results; i = inactive; u = inconclusive; x = no result shown; + = active, no number; [ ] = dose if it differs, or a comment. In the library only some 7.8% were active in any assay of this set; here they are far more common. % is set by controls: 0 for no effect and ±100 for the full control effect.

SMILES	Lassa entry inh	HCV inh	VACV mCherry inh	MARV entry inh	VACV Venus inh	HCMV antiviral
Cc1ccc(Nc2nc(NCCO)c3ccccc3n2)cc1C	17.0%[46.1 µM]	12.6µM*	-15.4%	u	u	37.0
O=[N+]([O-])c1cc(S(=O)(=O)Oc2ccccc2)ccc1Cl	u	u	u	u	u	-88.7*
CCN(Cc1ccccc1)C(=O)CSc1nc(C)cc(C)c1C#N	-19.3%	10µM*	i	0.7%	-8.3%	u
COc1cccc(N2C(=O)NC(=O)/C(=C/c3ccc4c5c(cccc35)CC4)C2=O)c1	x	7.7%	x	x	x	-100.8*
CC(=O)c1ccc(N2C(=O)N(Cc3cc(C)ccc3C)c3ccccc3S2(=O)=O)cc1	-10.3%[46.1 µM]	x	-12.9%	x	-5.8%	u
COc1cccc(-c2cc3nc(-c4ccccc4)cc(N4CCN(C(=O)c5ccoc5)CC4)n3n2)c1	x	x	u	x	u	-103.8*
Cc1cc(C)c(NC(=O)C2CCN(c3nc4ccccc4[nH]3)CC2)c(C)c1	11.7%[46.1 µM]	x	-10.0%	x	-8.2%	+
CC(C)Cn1cc(NC(=O)N2CCN(c3ccc(F)cc3)CC2)c2ccccc2c1=O	u	x	1.9%	x	-3.4%	-11.4
COc1ccc2ccccc2c1C1NC(=O)c2ccccc2N1 (stereo not drawn)	u	2.3%	u	-9.3%	5.62µM*	-15.6
CC(C)Oc1ccc(Nc2cc3c(cn2)cc(-c2cccnc2)n3C)cc1	x	x	x	x	x	-6.4
O=C1[C@@H]2[C@H]3[C@H](O)[C@H](O)CC(=NOC[C@@H](O)COCc4ccco4)[C@H]3CC[C@H]2C(=O)N1C[C@@H]1CCCO1	x	x	x	3.6%[14.2 µM]	x	x
Cc1nnc(N2C(=O)c3oc4ccccc4c(=O)c3C2c2cccc(OCCC(C)C)c2)s1 (stereo not drawn)	1.3%[46.1 µM]	x	-11.6%	u	-2.9%	-2.8
Cc1noc(-c2ccc(Cl)cc2)c1C(=O)O/N=C(\N)c1ccc(C(C)(C)C)cc1	u	u	-11.0%	u	-8.8%	-99.7*
CC(=O)Nc1cccc(NC(=O)c2cc(-c3cccnc3)nc3ccc(Br)cc23)c1	-12.3%	14.1µM*	x	u	x	-27.6
O=C(Nc1cccc2cccnc12)c1ccc(Cl)cc1Cl	x	u	x	x	x	58.7
CC(C)C(C)NC(=O)COc1ccc(Sc2ccc(OCC(=O)NC(C)C(C)C)cc2)cc1 (stereo not drawn)	u	u	-26.3%	u	-11.1%	-88.1*
COc1ccc(-n2cc(C(=O)NCCc3cc(OC)ccc3OC)c3ccccc3c2=O)cc1	-5.7%[46.1 µM]	x	-16.3%	x	-11.4%	-21.0
Cc1cc(C)n(-c2nc(Nc3ccccc3C(F)(F)F)nc(-n3nc(C)cc3C)n2)n1	u	5.62µM*	x	10µM*	12.6µM*	-98.4*
CCOc1ccc(S(=O)(=O)N2CCN(S(=O)(=O)c3ccc(C(C)=O)cc3)CC2)cc1	19.6%	16.2%	i	17.0%[46.1 µM]	-4.7%	6.2
O=C(NCCc1nnc2n1CCN(CC1CC=CCC1)CC2)c1ccc(F)cc1 (stereo not drawn)	x	x	i	x	-14.0%	x
O=C1CC(c2cc(Br)ccc2F)c2cc3c(cc2N1)CCC3 (stereo not drawn)	u	u	x	u	x	-73.4*
CCn1ncc(CN2CCCC(C(=O)Nc3cccc(-c4cc5ccccc5[nH]4)c3)C2)c1C (stereo not drawn)	12.6µM*	u	u	u	u	u
Cc1cc(NC(=O)N2CC=C(c3c[nH]c4ccccc34)CC2)ccc1Br	-14.6%[46.1 µM]	x	-20.5%	x	-14.6%	0.0
Cc1sc(N)nc1-c1ccc(Oc2ccccc2)cc1	x	14.1µM*	x	x	x	20.5
CCOc1ccccc1NC(=O)CN1CCC(NC(=O)c2ccccc2C)CC1	-5.3%	u	15.8%	-21.5%[46.1 µM]	-8.3%	-9.3
SMILES	Lassa entry inh	HCV inh	VACV mCherry inh	MARV entry inh	VACV Venus inh	HCMV antiviral
COc1ccc(C2CC(=O)c3sc(NC(C)=O)nc3C2)cc1 (stereo not drawn)	-7.3%	12.9%	i	u	-17.4%	-70.2*
C/C(=N\NC(=O)c1ccccc1)c1ccc(NC(=O)C(F)(F)F)cc1	x	x	x	0.3%[46.1 µM]	x	x
O=C1C=CC(=O)N1CCCCCCN1C(=O)C=CC1=O	u	u	-27.4%	u	-25.8%	-101.6*
COc1cc(SC)ccc1C(=O)Nc1ccc2c(c1)CCC2	-17.6%[46.1 µM]	10µM*	i	u	-15.1%	61.2
COC(=O)[C@@H]1C[C@H](NC(=O)c2ccccn2)CN1Cc1cccc2ccccc12	x	x	-4.0%	x	5.3%	x
COc1cccc(NC(=O)CSc2cc(C)c3ccccc3n2)c1	u	x	-9.2%	u	-1.2%	u
CC1=CC(C)(C)Nc2ccc(OS(=O)(=O)c3ccc(C)cc3)cc21	-13.7%	u	x	-16.8%	x	-36.6
CC(=O)Nc1ccc(N2CCCC(C)C2)c([N+](=O)[O-])c1 (stereo not drawn)	-0.5%	3.16µM*	u	5.1%	-16.5%	u
CSc1ccc(Cl)c(C(=O)Nc2ccc(Cl)cn2)c1	-10.8%[46.1 µM]	-19.1%	-12.5%	u	-12.9%	u
Cc1cccc(OCCNC(=S)NC(=O)c2cncc(Br)c2)c1	-1.7%	-21.4%	i	5.4%	-15.3%	-4.8
O=C(COC(=O)c1c2c(nc3ccccc13)/C(=C\c1ccco1)CC2)NC1CCCC1	-10.6%	u	-23.4%	u	-23.0%	-36.3
CS(=O)(=O)c1ncc(Cl)c(C(=O)N2CCN(c3cccc(Cl)c3)CC2)n1	u	x	-3.9%[7.34 µM]	u	-9.5%[7.34 µM]	-100.7*
Cc1ccc(OCC(=O)NC2CC(C)(C)NC(C)(C)C2)c(C)c1	-20.6%[46.1 µM]	-2.9%	2.1%	-3.6%[46.1 µM]	-7.7%	-3.8
c1ccc(-n2ncc3c(NC[C@@H]4CCCO4)ncnc32)cc1	x	x	x	-17.8%	x	x
CCCN(c1ccc(C(C)C)cc1)S(=O)(=O)c1ccc2c(c1)n(C)c(=O)c(=O)n2C	-21.3%[46.1 µM]	x	i	u	1.0%	-2.1
CCn1c(NCc2cccc(Cl)c2)nc2ccccc21	-5.5%[46.1 µM]	x	i	5.5%[46.1 µM]	2.3%	0.3
Cc1snc(SCc2ccc(F)cc2)c1C#N	-6.8%	11.3%	-6.3%	-0.3%[46.1 µM]	-10.0%	-0.2
Cc1nnc(NC(=O)c2sc3ccccc3c2Cl)s1	11.6µM*	-8.8%	-5.3%	u	-28.8%	18.7
CCOC(=O)C(Oc1ccc2c(-c3ccc(OC)cc3)cc(=O)oc2c1C)c1ccccc1 (stereo not drawn)	13µM*	-27.9%	x	u	x	-24.2
COc1ccc(OCC(O)CNC2CCCC2)cc1 (stereo not drawn)	-0.3%[46.1 µM]	-2.9%	-21.9%	0.8%[46.1 µM]	-5.7%	48.8
CCOc1cc2c(cc1/C=C1/NC(=O)N(CC(=O)OC)C1=O)OCO2	-5.1%	10µM*	-12.8%	-10.7%[46.1 µM]	-18.9%	22.7
